Bioassay records: PubChem BioAssay, several laboratories
CYP2C9 inh: blocks human cytochrome P450 2C9; P11712; CYP2C9 Supersomes, luciferin-H conversion, luminescence; inhibition, % at 5 µM; 96,000 tested, 20% active; AID 777;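 active = blocking of liver enzyme CYP2C9 beyond about 50% at 5 µM, limit read from the data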
Target sequence (P11712 whole entry, looked up): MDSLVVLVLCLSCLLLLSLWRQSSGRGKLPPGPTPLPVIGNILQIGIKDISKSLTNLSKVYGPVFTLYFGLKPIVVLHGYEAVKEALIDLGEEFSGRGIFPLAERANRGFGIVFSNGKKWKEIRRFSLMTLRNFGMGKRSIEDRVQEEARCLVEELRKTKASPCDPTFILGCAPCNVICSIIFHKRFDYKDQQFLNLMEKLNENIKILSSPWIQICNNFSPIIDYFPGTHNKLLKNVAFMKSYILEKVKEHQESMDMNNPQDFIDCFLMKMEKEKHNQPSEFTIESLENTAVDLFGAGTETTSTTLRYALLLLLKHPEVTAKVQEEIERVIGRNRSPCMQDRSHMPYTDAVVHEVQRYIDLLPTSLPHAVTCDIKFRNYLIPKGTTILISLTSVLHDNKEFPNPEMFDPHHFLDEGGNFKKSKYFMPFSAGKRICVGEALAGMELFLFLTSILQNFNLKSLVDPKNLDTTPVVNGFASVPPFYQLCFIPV
CYP2C19 inhib: human CYP2C19 inhibition; inhibition, % at 5 µM; AID 778; CYP2C19 Supersomes, luciferin-H EGE luminescence, 30 min; 96,000 tested, 21% active;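 active = CYP2C19 inhibition above a set limit at 5 µM in the primary screen, cut at about 50% in these data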;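 also: plate controls were negative control wells for no effect and 2.5 mM tranylcypromine positive control for full effect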
CYP2C19 activ: increases human CYP2C19 enzyme activity; P33261; recombinant CYP2C19, luciferin-H EGE luminescence; stronger effect = higher value; 0 = fully inhibited enzyme, 1 = untreated enzyme; activation factor at 5 µM; 96,000 tested, under 10 active;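 active = activation factor of at least 2 at 5 µM in the primary screen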;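 also: 0 = wells with 2.5 mM tranylcypromine and 1 = vehicle-only wells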
CYP2C9 activ: CYP2C9 (human) activation; P11712; recombinant CYP2C9, luciferin-H conversion, luminescence; stronger effect = higher value; factor 1 = untreated enzyme, 0 = blocked; activation factor at 5 µM; 96,000 tested, 1.4% active;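 active = activation factor of 2 or more for CYP2C9 at a 5 µM dose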;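 also: 0 = sulfaphenazole-blocked wells and 1 = vehicle-only wells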
Measles CPE: protection of cells from measles virus. Measles virus-infected cells, CPE protection, absorbance. protection (pct of control), % at 4 µM. 140,000 tested, 1.5% active. AID 841; in the data active = protection mostly above about 24%, no sharp cut-off; inactive = mostly below about 26%
Active calls of the source: *. Shown are actives, neighbours in structure and some others; about 22% of the full set was active somewhere.

`CCc1ccc(-c2cc(C(F)(F)F)n3nc(C(=O)Nc4c(C)nn(Cc5ccccc5C)c4C)cc3n2)s1` gave CYP2C9 inh 46, CYP2C19 inhib 20, CYP2C19 activ 0.8, CYP2C9 activ 0.5 and Measles CPE 14.
Screening O=c1c2ccccc2nc(SCc2nc3ccccc3s2)n1CCCO returned Measles CPE 8.
CCOc1ccc(Br)cc1C(=O)Nc1ccc(C(=O)NCC(C)C)cc1 was read as Measles CPE 2.
CCOC(=O)c1[nH]c(=O)[nH]c1CSCCO was read as CYP2C9 inh 7, CYP2C19 inhib -20, CYP2C19 activ 1.2, CYP2C9 activ 0.9 and Measles CPE 8.
For Cc1ccccc1NC(=O)CN1C(=O)S/C(=C\c2cccn2-c2cccc(C(=O)O)c2)C1=O the results were CYP2C9 inh 75*, CYP2C19 inhib 6, CYP2C19 activ 0.9, CYP2C9 activ 0.2 and Measles CPE 38.
Screening Clc1ccc(Cc2nc(-c3cccnc3)no2)cc1 returned CYP2C9 inh 40, CYP2C19 inhib 54*, CYP2C19 activ 0.5, CYP2C9 activ 0.6 and Measles CPE 26.
For COc1ccc(S(=O)(=O)N/N=C(/C)c2ccc(Cl)cc2)cc1 the results were CYP2C9 inh 79*, CYP2C19 inhib 84*, CYP2C19 activ 0.2, CYP2C9 activ 0.2 and Measles CPE 10.
CCN(CC)c1ccc(C2NCC(c3ccc([N+](=O)[O-])cc3)O2)cc1 (stereo not drawn) was read as Measles CPE 3.
CC(C)CC1(C(=O)O)NC(c2ccccc2O)C2C(=O)N(C(C)C)C(=O)C21 (stereo not drawn) was read as CYP2C9 inh 0, CYP2C19 inhib 1, CYP2C19 activ 1, CYP2C9 activ 1 and Measles CPE 4.
CC(=O)Nc1ccc(S(=O)(=O)NCC(=O)OCC(=O)N2CCc3ccccc32)cc1 was read as CYP2C9 inh 71*, CYP2C19 inhib 12, CYP2C19 activ 0.9, CYP2C9 activ 0.3 and Measles CPE 6.
COc1cccc(-c2csc(N3CCN(C(=O)C4CCCCC4)CC3)n2)c1 was read as CYP2C9 inh 58*, CYP2C19 inhib 77*, CYP2C19 activ 0.2, CYP2C9 activ 0.4 and Measles CPE 5.
C=CCN1C(=O)C(Cc2ccc(OC)cc2)S/C1=N/N=C/c1ccco1 (stereo not drawn) was read as CYP2C9 inh 11, CYP2C19 inhib 78*, CYP2C19 activ 0.2, CYP2C9 activ 0.9 and Measles CPE 19.
Screening C=CCc1ccc(OCc2ccc(C(=O)OC)o2)c(OC)c1 returned CYP2C9 inh 68*, CYP2C19 inhib 44, CYP2C19 activ 0.6, CYP2C9 activ 0.3 and Measles CPE 13.
Screening Cn1cc(SCC(=O)NCC2CCCO2)c2ccccc21 (stereo not drawn) returned CYP2C9 inh -120, CYP2C19 inhib 36, CYP2C19 activ 0.6, CYP2C9 activ 2.2* and Measles CPE 4.
Screening Cc1ccc(Cn2ccc(NC(=O)c3cc4nc5c(c(C(F)(F)F)n4n3)CCc3ccccc3-5)n2)cc1 returned CYP2C9 inh 71*, CYP2C19 inhib 27, CYP2C19 activ 0.7, CYP2C9 activ 0.3 and Measles CPE 20.
Screening CC(C)c1nc(=S)c2ccccc2[nH]1 returned CYP2C9 inh 53*, CYP2C19 inhib 63*, CYP2C19 activ 0.4, CYP2C9 activ 0.5 and Measles CPE 17.
`O=[N+]([O-])c1ccccc1-c1ccc(/C=N/n2cnnc2)o1` gave CYP2C9 inh 4, CYP2C19 inhib 24, CYP2C19 activ 0.8, CYP2C9 activ 1 and Measles CPE 5.
Screening COC(=O)c1ccc(=O)n(Cc2ccco2)c1 returned Measles CPE 20.
For CCOC(=O)Nc1ccc2c(c1)N(C(=O)CCN1CCN(C)CC1)c1ccccc1S2 the results were CYP2C9 inh -18, CYP2C19 inhib 0, CYP2C19 activ 1, CYP2C9 activ 1.2 and Measles CPE 4.
For O=C(CSC1CCCCC1)Nc1nccs1 the results were CYP2C9 inh 42, CYP2C19 inhib 84*, CYP2C19 activ 0.2, CYP2C9 activ 0.6 and Measles CPE 19.
`CCOc1ccccc1C(=O)NCC(=O)OCC(=O)N1C(C)CCCC1C` (stereo not drawn) gave Measles CPE 24.
CCCn1nnnc1SCC(=O)NCc1cccs1 was read as CYP2C9 inh -6, CYP2C19 inhib 73*, CYP2C19 activ 0.3, CYP2C9 activ 1.1 and Measles CPE 17.
COc1cnn(-c2ccccc2)c(=O)c1SCc1ccc(Cl)c(Cl)c1 was read as CYP2C9 inh 52*, CYP2C19 inhib 54*, CYP2C19 activ 0.5, CYP2C9 activ 0.5 and Measles CPE 21.
Cc1ccc(N(CC(=O)NCCSCc2ccco2)S(=O)(=O)c2ccc(C)cc2)cc1 was read as CYP2C9 inh 88*, CYP2C19 inhib 71*, CYP2C19 activ 0.3, CYP2C9 activ 0.1 and Measles CPE 9.
For COc1ccc(C2OCC3(CO2)SC(=O)NC3=O)cc1 (stereo not drawn) the results were Measles CPE 5.
Screening O=C(Cn1cccc1)N1CCc2ccccc21 returned CYP2C9 inh -1, CYP2C19 inhib 7, CYP2C19 activ 0.9, CYP2C9 activ 1 and Measles CPE 100*.
For CCN(CC)S(=O)(=O)c1cccc(-c2nnc(SCCCC(=O)c3ccccc3)o2)c1 the results were CYP2C9 inh 64*, CYP2C19 inhib 76*, CYP2C19 activ 0.2, CYP2C9 activ 0.4 and Measles CPE 22.
COc1ccc(-c2c(C)nc(N)nc2-c2ccc(OCc3ccc(C)cc3)cc2O)cc1OC was read as Measles CPE 8.
`CC(C)(C)c1ccc(C(=O)NCC(=O)OCC(=O)c2ccc3c(c2)-c2ccccc2C3)cc1` gave Measles CPE 8.
`CCCN1C(=O)/C(=C/c2c(NCCCOC(C)C)nc3c(C)cccn3c2=O)SC1=S` gave CYP2C9 inh 49, CYP2C19 inhib 28, CYP2C19 activ 0.7, CYP2C9 activ 0.5 and Measles CPE 3.
For O=c1[nH]cnc2scc(-c3ccc(F)cc3)c12 the results were CYP2C9 inh -39, CYP2C19 inhib 46, CYP2C19 activ 0.5, CYP2C9 activ 1.4 and Measles CPE 2.
Screening S=C(NCc1ccncc1)Nc1cccc(Cl)c1 returned Measles CPE 2.
`COc1cc(NS(=O)(=O)c2cccc3nsnc23)c(C(=O)O)cc1OC` gave CYP2C9 inh 31, CYP2C19 inhib -16, CYP2C19 activ 1.2, CYP2C9 activ 0.7 and Measles CPE 23.
